Assay outcomes: PubChem BioAssay, The Scripps Research Institute Molecular Screening Center
The list is not random: actives were taken first. Their share in the collection is about 2.8%.
PME-1 primary = blocks human protein phosphatase methylesterase 1 | inhibition, % at 5.9 µM | recombinant PME-1, FP-Rh probe fluorescence polarization | Q9Y570 | 320,000 tested, 0.53% active;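 active = inhibition above the campaign mean of all compounds plus 3 SD, cut at about 26% in these data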;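 note: competitive labeling of PME-1 active site by serine hydrolase directed probe; 0% = PME-1 with DMSO and 100% = wells lacking PME-1 enzyme; inhibitors block probe labeling so polarization falls and inhibition rises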
Target sequence (Q9Y570 whole entry, looked up): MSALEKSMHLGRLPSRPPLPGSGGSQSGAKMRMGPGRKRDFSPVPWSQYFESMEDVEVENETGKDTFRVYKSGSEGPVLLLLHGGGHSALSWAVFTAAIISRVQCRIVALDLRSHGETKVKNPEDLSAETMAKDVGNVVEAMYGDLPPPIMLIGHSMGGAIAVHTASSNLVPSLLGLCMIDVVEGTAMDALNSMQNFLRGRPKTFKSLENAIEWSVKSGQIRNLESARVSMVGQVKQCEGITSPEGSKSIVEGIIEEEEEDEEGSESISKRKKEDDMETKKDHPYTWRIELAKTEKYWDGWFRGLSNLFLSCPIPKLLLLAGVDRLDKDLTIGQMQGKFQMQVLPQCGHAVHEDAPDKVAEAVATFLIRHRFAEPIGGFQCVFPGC
PAFAH1B2 inh = inhibitors of human PAFAH1B2; recombinant PAFAH1B2, FP-rhodamine activity probe, fluorescence polarization; 340,000 tested, 1.2% active; AID 492953; inhibition, % at 3.39 µM; P68402;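 active = inhibition above the mean of all tested compounds plus 3 SD, cut at about 24% in these data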;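 note: 0% = enzyme with DMSO and 100% = wells lacking PAFAH1B2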
Fam108B counter = blocks mouse Fam108B hydrolase in RBBP9 counter-screen | recombinant Fam108B, FP-Rh probe fluorescence polarization | inhibition, % at 9.51 µM | 300,000 tested, 0.33% active;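 active = inhibition above the screen mean inhibition plus 3 SD, computed separately per campaign, cut at about 18% in these data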;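 note: inhibitors lower polarization as less probe binds the enzyme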
PAFAH2 FP inh = PAFAH2 (human) inhibition | Q99487 | recombinant PAFAH2, FP-rhodamine activity probe, fluorescence polarization | inhibition, % at 3.39 µM | 340,000 tested, 0.99% active | AID 492956;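 active = inhibition above the mean over all tested compounds plus 3 SD, cut at about 30% in these data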;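 note: inhibitors block probe labeling of enzyme so polarization drops; 0% = enzyme with DMSO and 100% = wells lacking PAFAH2 protein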
pPAFAH inh = pPAFAH (human) enzyme inhibition; recombinant pPAFAH, FP-rhodamine probe fluorescence polarization; inhibition, % at 3.39 µM; 330,000 tested, 1.5% active; AID 463082;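 active = inhibition above the mean inhibition across the screen plus 3 SD, cut at about 25% in these data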;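 note: inhibitors block binding of the rhodamine activity-based probe so polarization drops; 0% = enzyme with DMSO and 100% = wells lacking pPAFAH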
PAFAH1B3 FP inh = PAFAH1B3 (human) inhibition; Q15102; AID 492972; recombinant PAFAH1B3, FP-rhodamine probe, fluorescence polarization; 340,000 tested, 0.28% active; inhibition, % at 3.39 µM;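 active = inhibition above the screen-wide average of all tested compounds plus 3 SD, cut at about 25% in these data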;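 note: 0% = enzyme with DMSO only and 100% = wells lacking PAFAH1B3 protein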
* marks the source's active call; other numbers are inactive results; . = no result given.

SMILES	PME-1 primary	PAFAH1B2 inh	Fam108B counter	PAFAH2 FP inh	pPAFAH inh	PAFAH1B3 FP inh
COC(=O)C1=C(c2ccc(OCc3ccccc3)cc2)C[C@@H]2CC[C@H]1N2C(=O)NCc1cccc(C(F)(F)F)c1	-13	1	.	-12	6	3
CC1(C)C2SCC(=O)N2CCN1CC(=O)NN (stereo not drawn)	3	4	-1	6	6	3
NCC(O)c1cc(O)c(O)cc1F (stereo not drawn)	-1	1	-3	4	27*	2
N#Cc1ccccc1OCC(=O)N1CCN(CC(=O)Nc2ccc(F)cc2)CC1	.	4	.	2	.	10
O=c1[nH]c(=S)n(Cc2ccc(F)cc2)c(O)c1C=NCCCn1ccnc1	0	30*	-1	-16	3	-2
CCC(C)c1ccc(N2C(=O)NC(=O)/C(=C/c3cccn3CCOc3ccc(C)cc3)C2=O)cc1 (stereo not drawn)	-13	17	2	25	28*	5
CCCCN1C(=O)/C(=C\c2ccco2)C(=O)N(CCc2ccccc2)C1=O	-9	-4	1	9	29*	-18
NP(=O)(OCCCc1ccccc1)Oc1ccccc1Cl (stereo not drawn)	59*	92*	2	67*	6	45*
O=C(O)c1ccc2c(c1)C1C(Cl)C(Sc3ccccc3[N+](=O)[O-])CC1C(c1cccc([N+](=O)[O-])c1)N2 (stereo not drawn)	.	24	.	52*	.	41*
CC(C)CCOP(N)(=O)Oc1ccccc1 (stereo not drawn)	-9	10	2	7	-9	3
COC(=O)C1=C(c2c(C)noc2C)C[C@@H]2CC[C@H]1N2C(=O)NCc1ccc(C(F)(F)F)cc1	10	24*	.	1	0	9
CCCCCOc1ccc(C)cc1CN(CCCl)CCCl	4	.	1	.	-1	.
O=C(N/N=C/c1c(O)n(C2CCCCC2)c(=S)[nH]c1=O)c1ccccc1O	-4	13	6	13	32*	3
O=C(N/N=C/c1c(O)n(Cc2ccco2)c(=O)[nH]c1=O)c1ccccc1O	-5	15	14	35*	30*	9
O=C(c1ccco1)c1cn(Cc2ccccc2)c2ccccc12	-4	-5	-6	3	30*	-2
CCN(CC)C(=O)c1ccc2c(c1)C1C=CCC1C(C(=O)O)N2 (stereo not drawn)	.	20	.	40*	.	40*
CCC(=O)c1cn(Cc2ccccc2C#N)c2ccccc12	35*	4	-5	3	8	3
COC(=O)C1=C(c2cc3ccccc3s2)C[C@@H]2CC[C@H]1N2C(=O)NCc1ccc(C(F)(F)F)cc1	-7	-2	-8	-7	1	-7
O=C1NC(=O)N(Cc2ccco2)C(=O)/C1=C/c1cccn1CCOc1ccccc1Cl	51*	15	5	28	26*	6
Cc1cccc(N2C(=O)/C(=C/c3ccc(N4CCN(C)CC4)o3)C(=O)NC2=S)c1C	-22	-17	-24	-17	8	-23
COc1ccc(/C=N/N=C(/N)N[N+](=O)[O-])c(OC)c1	-4	3	-1	4	3	1
CC(C)CCOP(N)(=O)Oc1ccccc1Cl (stereo not drawn)	30*	85*	-1	30	1	26*
Cn1cccc1/C=C1/C(=O)NC(=O)N(Cc2ccccc2)C1=O	-4	6	4	13	2	6
CCc1cc2c(s1)NC(=O)CN=C2c1cccs1	9	-1	2	2	33*	5
N#Cc1ccccc1Cn1cc(C(=O)C2CC2)c2ccccc21	63*	1	6	-7	5	7
SMILES	PME-1 primary	PAFAH1B2 inh	Fam108B counter	PAFAH2 FP inh	pPAFAH inh	PAFAH1B3 FP inh
C=CCn1c(O)c(C(C)=NCC2CCCO2)c(=O)[nH]c1=O (stereo not drawn)	4	.	1	.	0	.
Cc1cc(OCC(=O)NC(Cc2ccc(Cl)cc2)C(=O)O)c2c3c(c(=O)oc2c1)CCCC3 (stereo not drawn)	11	30*	-5	9	5	8
CCN(CC)c1ccc(N=Cc2c(O)n(-c3ccc(Cl)cc3)c(=O)[nH]c2=O)cc1	2	6	-3	-2	2	6
COc1ccc(/C=C/C(=O)NC(=S)N2C[C@H]3C[C@H](C2)c2cccc(=O)n2C3)cc1OC	2	0	-1	-2	-6	6
C=C[C@@H]1C[C@@]1(C)[C@@H](NP(=O)(c1ccccc1)c1ccccc1)c1ccccc1	8	41*	-2	6	5	8
Cn1nccc1C(=O)N1CCC2(CC1)OCCO2	3	-2	-6	3	5	5
C/C=C(\C)C(=O)OC1C(C)=C2C(C1OC(=O)CCCCC)C(C)(OC(C)=O)CC(OC(=O)CCC)C1(O)C2OC(=O)C1(C)O (stereo not drawn)	-4	.	-9	.	38*	.
CN(C)C(=O)Oc1ccc2c(c1)O/C(=C\c1cccc(Cl)c1)C2=O	1	3	2	6	2	-5
Cc1c(NS(=O)(=O)c2ccccc2)ccc([N+](=O)[O-])c1Cl	.	5	.	4	.	9
COC(=O)C1=C(c2ccc(-c3ccccc3)c(F)c2)C[C@@H]2CC[C@H]1N2C(=O)NCc1ccco1	1	0	.	4	7	3
COC(=O)C1=C(c2cc3ccccc3o2)C[C@@H]2CC[C@H]1N2C(=O)N1CCC(C)CC1	-2	1	1	-7	4	0
CNC(=O)Oc1ccc(C(=O)N2c3ccccc3NC(=O)C2C)cc1 (stereo not drawn)	0	48*	0	-2	7	11
Cc1cc(OCC(=O)NCc2ccncc2)c2c3c(c(=O)oc2c1)CCC3	-1	2	0	4	3	-6
O=C(O)c1cccc2c1NC(c1cccc([N+](=O)[O-])c1)C1CC(Sc3ccccc3[N+](=O)[O-])C(Cl)C21 (stereo not drawn)	.	18	.	37*	.	11
O=C(Cc1ccccc1)NC(Cc1ccc(Cl)cc1)C(=O)O (stereo not drawn)	-2	38*	1	-4	0	5
COc1ccc(N2C(=O)NC(=O)/C(=C\c3ccccc3[N+](=O)[O-])C2=O)cc1	-7	4	-7	5	-4	1
O=S(=O)(NC1CCCCCCC1)OCC(Cl)(Cl)Cl	2	48*	1	7	29*	-5
Cn1cccc1/C=C1/C(=O)NC(=O)N(Cc2ccc(F)cc2)C1=O	0	29*	10	12	13	22
Cn1ncnc2c(=O)n(C)c(=O)nc1-2	44*	51*	78*	59*	5	75*
Cn1cc(C(=O)OCC(=O)NC2CCCCC2)c2ccccc21	5	5	.	72*	33*	3
